These results are taken from PubChem BioAssay (NCI).

About 83,000 compounds went through this panel and 20% of them were active in at least one assay; those are over-represented in the sample as a whole.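 Note: values are percent growth. 100 is the growth of untreated cells, values between 100 and 0 indicate rising inhibition; between -100 and 0 indicates cell death.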 A number with no mark means an inactive call. Activity calls are given as the source filed them. The calls were made as follows: active = growth percent below 10; inactive = the rest.

Among the test systems are HCT-15 colon; HT29 colon; SNB-75 CNS; SNB-19 CNS; U251 CNS; PC-3 prostate; SK-MEL-5 melanoma; UACC-62 melanoma; LOX IMVI melanoma; SK-MEL-28 melanoma; SK-MEL-2 melanoma; SN12C renal; UO-31 renal; TK-10 renal; ACHN renal; CAKI-1 renal; A498 renal; CCRF-CEM leukemia; MOLT-4 leukemia.
Common to all, as to test: NCI-60 one-dose screen, 48 h (100 = growth as untreated, 0 = no growth, -100 = all killed)
Holding throughout (conditions): 10 µM unless noted

In the case of `Cc1nc2sccn2c1-c1csc(Nc2ccccc2Cl)n1`, the growth was 34.2% in the assay with HCT-15 colon; 15.4% with HT29 colon; 56.9% with SNB-75 CNS; 65.6% in the assay on SNB-19 CNS; 42.1% with U251 CNS; 53.5% with PC-3 prostate. For the same compound, the growth with SK-MEL-5 melanoma was 11.5%; in the assay with UACC-62 melanoma it was 46.7%; in the assay on LOX IMVI melanoma, 45.5%; with SK-MEL-28 melanoma it was 65.6%; in the assay on SK-MEL-2 melanoma it was 33.9%; in the assay on SN12C renal it was 57.1%. The growth in the assay with UO-31 renal was 42.4%; in the assay with TK-10 renal, 61%; in the assay on ACHN renal it was 58.9%; in the assay on CAKI-1 renal, 34.6%; in the assay with A498 renal, 31.5%; in the assay on CCRF-CEM leukemia, 48.6%. Further, in the assay with MOLT-4 leukemia, the growth was 17%.

For the compound `COc1cc(/C=C2\CCCC3=C2N=C2SC(C)=NN2C3c2cc(OC)c(OC)c(OC)c2)cc(OC)c1OC` (centres undefined), the growth is -20.6% (active) with HCT-15 colon; 13.9% in the assay with HT29 colon; -7.84% (active) with SNB-75 CNS; 32.3% in the assay with SNB-19 CNS; 20.9% with U251 CNS; 57.7% in the assay on PC-3 prostate. The growth with SK-MEL-5 melanoma was 45.2%; in the assay on UACC-62 melanoma it was -31.2% (active); in the assay with LOX IMVI melanoma it was -67.6% (active); in the assay on SK-MEL-28 melanoma, 26.3%; with SK-MEL-2 melanoma it was 77.5%; with SN12C renal it was -5.64% (active). The growth in the assay on UO-31 renal was 8.14% (active); in the assay on TK-10 renal, 75.9%; with ACHN renal, -7.34% (active); in the assay with CAKI-1 renal it was -38.1% (active); in the assay on A498 renal, -0.731% (active); in the assay on CCRF-CEM leukemia, -10% (active). Further, the growth with MOLT-4 leukemia is -7.59% (active).

For `O=C(CCCn1c(=O)c2sc3ccccc3c2n2nnc(-c3ccccc3)c12)NCCc1cnc[nH]1`, the growth was -63.1% (active) with HCT-15 colon; -94.1% (active) in the assay with HT29 colon; 28.2% in the assay with SNB-75 CNS; -12.3% (active) in the assay with SNB-19 CNS; -51.2% (active) with U251 CNS; -14% (active) in the assay with PC-3 prostate. In addition, the growth in the assay with SK-MEL-5 melanoma was -69.6% (active); in the assay with UACC-62 melanoma it was -78.5% (active); in the assay with LOX IMVI melanoma, -16.7% (active); with SK-MEL-28 melanoma it was -49.7% (active); in the assay with SK-MEL-2 melanoma, -49.2% (active); with SN12C renal it was -78% (active). Besides, the growth was -79.3% (active) with UO-31 renal; -62.4% (active) in the assay on TK-10 renal; -37.9% (active) in the assay on ACHN renal; 14.9% with CAKI-1 renal; 95.6% in the assay on A498 renal; 42.6% in the assay on CCRF-CEM leukemia. Besides, the growth in the assay with MOLT-4 leukemia is 73.3%.

For `CC(=O)Nc1nc(C(=O)N2N=C(C)/C(=C/c3cccs3)C2=O)cs1`, the growth with HCT-15 colon is 93.1%; with HT29 colon, 96.5%; with SNB-75 CNS, 92%; with SNB-19 CNS it was 102%; in the assay with U251 CNS, 99.4%; with PC-3 prostate, 102%. Besides, the growth is 109% in the assay with SK-MEL-5 melanoma; 113% in the assay on UACC-62 melanoma; 98% with LOX IMVI melanoma; 111% with SK-MEL-28 melanoma; 98.4% in the assay on SK-MEL-2 melanoma; 110% with SN12C renal. In addition, the growth in the assay on UO-31 renal is 84%; with TK-10 renal, 107%; with ACHN renal, 113%; in the assay on CAKI-1 renal, 98.6%; in the assay with A498 renal, 115%; in the assay with CCRF-CEM leukemia, 92.4%. For the same compound, in the assay on MOLT-4 leukemia, the growth was 79.1%.

For the compound `COc1cc(Cn2c(SCC(=O)Nc3ccc(Cl)cc3)nc3ccccc3c2=O)cc(OC)c1OC`, the growth with HCT-15 colon is 72.8%; in the assay on HT29 colon it was 87.4%; in the assay on SNB-75 CNS, 27.1%; in the assay on SNB-19 CNS, 63.9%; in the assay on U251 CNS, 75.4%; in the assay on PC-3 prostate, 65.9%. Also, the growth in the assay on SK-MEL-5 melanoma is 49.8%; in the assay with UACC-62 melanoma, 63.3%; in the assay on LOX IMVI melanoma, 56.1%; in the assay with SK-MEL-28 melanoma, 83.7%; in the assay on SK-MEL-2 melanoma, 81%; in the assay with SN12C renal it was 71.2%. For the same compound, the growth with UO-31 renal is 17.7%; in the assay with TK-10 renal it was 67.8%; with ACHN renal, 18.9%; in the assay on CAKI-1 renal, 71.1%; in the assay with A498 renal it was 41.4%; with CCRF-CEM leukemia, 83.1%. Besides, the growth with MOLT-4 leukemia is 46.4%.

For `CC1=NN2C(=NC3=C(CCC/C3=C\c3ccc(Cl)cc3)C2c2ccc(Cl)cc2)S1` (centres undefined), the growth with HCT-15 colon was 89.3%; with HT29 colon, 48.1%; in the assay with SNB-75 CNS, 100%; in the assay on SNB-19 CNS, 84.3%; in the assay on U251 CNS, 85.9%; with PC-3 prostate, 95.3%. Moreover, the growth in the assay on SK-MEL-5 melanoma was 96.6%; in the assay on UACC-62 melanoma, 83%; in the assay on LOX IMVI melanoma, 60.6%; in the assay with SK-MEL-28 melanoma it was 99.3%; in the assay on SK-MEL-2 melanoma, 86.3%; with SN12C renal it was 102%. In addition, the growth was 86.1% in the assay with UO-31 renal; 111% in the assay with TK-10 renal; 98.2% in the assay with ACHN renal; 99.9% in the assay with CAKI-1 renal; 87.6% with A498 renal; 84.7% in the assay with CCRF-CEM leukemia. Further, in the assay on MOLT-4 leukemia, the growth is 72.9%.

In the case of `Cc1ccc(Cn2c(-c3cccs3)nc3ccccc32)cc1`, the growth is 81.7% with HCT-15 colon; 92.7% in the assay with HT29 colon; 62.2% in the assay with SNB-75 CNS; 95.1% in the assay with SNB-19 CNS; 85.5% in the assay on U251 CNS; 72.2% in the assay with PC-3 prostate. The growth is 82.4% in the assay on SK-MEL-5 melanoma; 85.4% in the assay with UACC-62 melanoma; 82.5% with LOX IMVI melanoma; 111% with SK-MEL-28 melanoma; 101% in the assay on SK-MEL-2 melanoma; 98.6% in the assay on SN12C renal. The growth was 59.5% in the assay on UO-31 renal; 89.8% with TK-10 renal; 86.4% in the assay with ACHN renal; 86.3% in the assay on CAKI-1 renal; 80.2% in the assay on A498 renal; 90.3% in the assay on CCRF-CEM leukemia. For the same compound, the growth in the assay with MOLT-4 leukemia is 93.2%.

For the compound `CCC1=C[C@@H]2CN(C1)Cc1c([nH]c3ccccc13)[C@@](C(=O)OC)(c1cc3c(cc1OC)N(C=O)[C@H]1[C@@](O)(C(=O)OC)[C@H](OC(C)=O)[C@]4(CC)[C@@H]5C[C@@H]5CN5CC[C@]31[C@@H]54)C2`, the growth with HCT-15 colon was 10.3%; in the assay on HT29 colon, -5.12% (active); in the assay on SNB-75 CNS it was 8.7% (active); with SNB-19 CNS it was 28.3%; with U251 CNS it was 11.8%; in the assay with PC-3 prostate, 7.43% (active). Moreover, the growth is -26.9% (active) with SK-MEL-5 melanoma; 18.5% in the assay on UACC-62 melanoma; 7.6% (active) in the assay on LOX IMVI melanoma; 60.9% in the assay with SK-MEL-28 melanoma; 18% with SK-MEL-2 melanoma; 21.9% in the assay with SN12C renal. In addition, the growth in the assay with UO-31 renal is 28.7%; in the assay with TK-10 renal, 49.2%; in the assay on ACHN renal it was 35.6%; with CAKI-1 renal, 8.29% (active); with A498 renal, -8.16% (active); in the assay with CCRF-CEM leukemia, 8.71% (active). Moreover, in the assay with MOLT-4 leukemia, the growth is 13.4%.

Regarding `COc1ccccc1OCC(=O)Nc1sc2c(c1C(N)=O)CCC2`, the growth was 83.1% with HCT-15 colon; 74.1% in the assay with HT29 colon; 86.8% in the assay on SNB-75 CNS; 70.4% with SNB-19 CNS; 60.9% in the assay on U251 CNS; 88.1% with PC-3 prostate. The growth is 70% in the assay with SK-MEL-5 melanoma; 49.7% with UACC-62 melanoma; 50.5% in the assay with LOX IMVI melanoma; 101% in the assay on SK-MEL-28 melanoma; 37.5% with SK-MEL-2 melanoma; 64.2% in the assay on SN12C renal. The growth in the assay on UO-31 renal was 26.5%; with TK-10 renal, 104%; with ACHN renal, 32.2%; in the assay on CAKI-1 renal, 63.7%; in the assay with A498 renal, 67.1%; in the assay with CCRF-CEM leukemia, 24.3%. Moreover, the growth in the assay on MOLT-4 leukemia is 26%.

Regarding `Cc1oc2ncnc(Nc3ccccc3)c2c1C(=O)NCCO`, the growth was 98.1% in the assay with HCT-15 colon; 106% in the assay with HT29 colon; 90.7% in the assay on SNB-75 CNS; 93.9% with SNB-19 CNS; 102% with U251 CNS; 107% in the assay on PC-3 prostate. For the same compound, the growth was 97.5% in the assay with SK-MEL-5 melanoma; 86.2% in the assay with UACC-62 melanoma; 95.4% in the assay with LOX IMVI melanoma; 98.9% in the assay with SK-MEL-28 melanoma; 113% with SK-MEL-2 melanoma; 93.2% in the assay on SN12C renal. For the same compound, the growth in the assay with UO-31 renal is 87.7%; with TK-10 renal, 122%; with ACHN renal, 91.8%; with CAKI-1 renal, 90.8%; in the assay with A498 renal, 78.2%; with CCRF-CEM leukemia, 97.4%. For the same compound, in the assay on MOLT-4 leukemia, the growth is -0.282% (active).

Turning to `CSc1ccccc1C#C/C=C\C#Cc1ccccc1N1CCCCC1=O`, the growth was 112% in the assay on HCT-15 colon; 94.9% in the assay with HT29 colon; 118% in the assay on SNB-75 CNS; 111% in the assay with SNB-19 CNS; 93.6% in the assay on U251 CNS; 77.7% in the assay with PC-3 prostate. Besides, the growth with SK-MEL-5 melanoma is 101%; with UACC-62 melanoma it was 78.5%; with LOX IMVI melanoma, 91.8%; in the assay with SK-MEL-28 melanoma, 153%; in the assay on SK-MEL-2 melanoma, 70.8%; in the assay on SN12C renal, 98.3%. For the same compound, the growth was 34.6% with UO-31 renal; 151% with TK-10 renal; 97.7% with ACHN renal; 95% in the assay with CAKI-1 renal; 107% in the assay on A498 renal; 60% in the assay on CCRF-CEM leukemia. In addition, in the assay with MOLT-4 leukemia, the growth was 104%.
